Source: PubChem BioAssay
Hits are enriched below; roughly 21% of the tested compounds scored in any of these assays.
SARS PLP yeast: inhibitors of SARS-CoV papain-like protease in yeast; S. cerevisiae expressing SARS-CoV PLpro, growth rescue; Potency, µM (titrated, usually from 32.9 µM), most hits filed as activators; hit rate 0.19% among 330,000; AID 485353; also: nearly all actives have a fitted effect of over 55% in size
CHX counter: counter-screen hit for Shiga toxin inhibitors, cycloheximide; cell reporter, cycloheximide protein synthesis inhibition counterscreen; max response, %; hit rate 12% among 300,000; AID 2314; in the data active = max response mostly above about 13%, no sharp cut-off; inactive = mostly below about 14%; also: read at 38.3 µM for the half of the compounds with a filed dose
Shiga toxin inh: blocks Shiga toxin action in Vero cells; Vero cells, Shiga toxin protein synthesis inhibition reporter; hit rate 9.2% among 290,000; inhibition, % at 38.7 µM; in the data active = inhibition mostly above about 28%, no sharp cut-off; inactive = mostly below about 43%
NS1 inh: blocks influenza NS1 protein function; AID 2326; hit rate 0.4% among 270,000; Potency, µM (titrated, usually from 46.1 µM); also: actives are rising curves; nearly all actives have a fitted effect of over 50% in size
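Recovery from NS1-induced slow growth read by OD600 in budding yeast switched to galactose assay medium (pH 6.0, -URA) at 1:100 dilution. Compound 23 nl per well; the matching strain lacking NS1 serves as control.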
Pf growth 48h: inhibits P. falciparum growth in the first generation, 48 h. P. falciparum luciferase growth in erythrocytes, 48 h. Potency, µM (top dose mostly 28.7 µM), usual class: inhibitors. hit rate 5.9% among 310,000; active = well fitted inhibition curve with a large enough effect; inconclusive = small, poorly fitted or top-dose-only effect, or another doubt; inactive = no such curve, though single readings can be large or run the other way
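Growth was read as firefly luciferase luminescence after a 48 h, 37 C, 5% CO2 exposure of compounds to reporter-bearing P. falciparum cultures (0.1% parasitemia, 2% hematocrit final) in Albumax-supplemented RPMI 1640.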
Pf growth 96h: P. falciparum growth inhibition at 96 hour, primary screen for plastid delayed-death inhibitors; hit rate 6.9% among 320,000; P. falciparum luciferase reporter growth, 96 h; Potency, µM (series often up to 28.7 µM), usual class: inhibitors; active = well fitted inhibition curve with a large enough effect; inconclusive = small, poorly fitted or top-dose-only effect, or another doubt; inactive = no such curve, though single readings can be large or run the other way
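Parasite growth measured via integrated firefly luciferase reporter in P. falciparum. Infected erythrocytes at 2% hematocrit, 0.05% parasitemia final were treated 96 hours at 37 C under 5% CO2, and luminescence was read.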
Numbers stand for hits; – = inactive; ? = inconclusive; · = not tested or not shown; [ ] = remark or other dose. Unless noted, calls follow the shape of the full dose curve.

SMILES	SARS PLP yeast	CHX counter	Shiga toxin inh	NS1 inh	Pf growth 48h	Pf growth 96h
O=C(O)CO.[NH2-].[NH2-].[Pt+2]	·	·	·	·	–	–
Cc1ccc(Cl)c(NC(=O)CCl)c1Cl	–	–	–	·	?	12µM
CSCCC(NC(=O)COc1ccccc1)C(=O)N1CCN(c2ccccc2O)CC1 (stereo unspecified)	·	·	·	·	?	–
O=C(COc1ccccc1)Nc1ccncc1Cl	–	52	92	–	–	–
Cc1cccc(NC(=O)c2ccc(S(=O)(=O)N3CCCCCC3)cc2)n1	–	·	·	·	?	?
Cc1cc(=O)[nH]c(N/N=C/c2ccc(F)cc2)n1	–	12.5	–	–	–	–
COc1ccc(-c2ccccc2)cc1NCc1ccc(OC)c(OC)c1	–	–	–	?	–	–
COC(=O)NNC(=O)c1ccc(C(C)(C)C)cc1	–	30	23	–	–	–
CCc1nc2ccc(C(=O)N(C)CC(=O)Nc3cccc(F)c3)cc2nc1CC	–	·	·	·	?	?
COc1cc(/C=N/Nc2ccccn2)cc(OC)c1O	–	25	63	·	–	–
COc1ccccc1C(=O)NCC(=O)N1CC=C(c2ccccc2)CC1	–	·	·	·	?	?
COc1ccc2oc(C(=O)OCC(=O)N(C)CC(=O)Nc3ccc(C)cc3)c(C)c2c1	–	·	·	·	–	–
C/C(=N\NC(=S)Nc1cc(S(=O)(=O)N2CCOCC2)ccc1Cl)c1ccccc1F	–	58.8	74.6	?	–	–
Cc1cccc(C(=O)NCC(=O)N2CCCC2)c1	–	12.4	49.2	–	–	–
O=C(O)c1cn(CCOc2ccccc2Cl)c2ccccc12	–	38	50	·	–	–
O=C(c1ccco1)N1CCN(Cc2c(Cl)cccc2Cl)CC1	–	21.0	–	–	–	2.62µM
Cc1ccccc1OCC(=O)Nc1cc(S(=O)(=O)N2CCCCC2)ccc1N1CCN(C)CC1	–	–	–	–	–	?
CC(=O)c1cccc(NC(=S)NC(=O)c2ccc(Cl)cc2)c1	–	63	65	–	–	–
CCOc1ccccc1CNC(=O)C(C)n1nc(C)c2c(C)n(-c3ccccc3)nc2c1=O (stereo unspecified)	–	–	–	–	–	?
COCc1nn2c(N)c(-c3ccccc3)cnc2c1-c1ccccc1	–	37.7	32.9	–	–	?
CN1C(=O)C2(OCC(CO)([N+](=O)[O-])CO2)c2ccccc21 (stereo unspecified)	–	14	51	?	–	–
Cc1cccc2cc(C(c3nnnn3Cc3ccc4c(c3)OCO4)N3CCCC3)c(=O)[nH]c12 (stereo unspecified)	–	–	–	?	7.4µM	?
COc1ccc(CC(CC(=O)O)C(=O)Nc2ccc(OC)cc2)cc1 (stereo unspecified)	–	–	–	–	–	?
CN(CC(=O)Nc1cccc(F)c1)C(=O)c1ccc(COc2ccccc2)o1	–	·	·	·	?	?
COc1cc(/C=N/NC(=O)c2ccncc2)ccc1OC(=O)c1ccc([N+](=O)[O-])cc1	–	–	–	–	–	–
SMILES	SARS PLP yeast	CHX counter	Shiga toxin inh	NS1 inh	Pf growth 48h	Pf growth 96h
O=S(=O)(c1ccccc1)N1N=C(c2ccc(Cl)cc2)CC1c1ccco1 (stereo unspecified)	–	·	·	·	10µM	?
COc1ccc2[nH]c3c(c2c1)CCNC3C1CC=C(C)CC1 (stereo unspecified)	–	–	–	–	?	–
COc1ccccc1-n1cc(-c2ccc(C)cc2)[nH]c1=S	–	23.0	31.8	–	?	–
Cc1cc(N)c2ccccc2n1	–	–	–	–	–	–
Cc1ccccc1OCc1nnc(SCc2cc(=O)[nH]c3ccccc23)n1-c1ccccc1	–	–	–	–	?	?
COc1cccc(C(=O)c2ncc(C(F)(F)F)cc2Cl)c1	–	–	34	·	–	?
S=C(NC1CCCC1)N1CCOCC1	–	–	–	·	–	–
Cc1cc(=O)[nH]c(SCC(=O)Nc2c(C)n(C)n(-c3ccccc3)c2=O)c1C#N	–	·	·	·	–	–
CC1Cn2c(nc(=O)c3c2NCN(CCc2ccccc2)C3)S1 (stereo unspecified)	–	–	–	·	–	–
CCOc1ccc(C(=O)NCC(=O)OCc2csc(-c3ccccc3)n2)cc1	–	–	–	–	–	–
COc1ccc2c(c1)NP(=S)(Oc1ccccc1)N2 (stereo unspecified)	–	64	86	–	–	–
C(C#CCCCCCCCCC[n+]1ccccc1)#CCCCCCCCCC[n+]1ccccc1	·	–	–	–	0.29µM	0.093µM
COc1ccc(C2CC(c3cccs3)=NN2C(=O)CSC2=NN3CCCC(=O)N=C3S2)cc1 (stereo unspecified)	–	–	–	–	10µM	2.6µM
CN(C(=O)COC(=O)c1ccc2c(c1)OCCO2)c1ccccc1	–	–	–	–	–	–
Cc1cc(NCCN2CCOCC2)n2ncc(-c3ccc(Cl)cc3)c2n1	·	·	·	–	·	·
COc1ccc(-c2nnc(SCC#N)o2)cc1	–	15	–	–	–	–
Cc1c(-c2nc(N)nc(Nc3ccc(F)cc3)n2)oc2ccccc12	–	22	84	–	?	?
COCCNC(=O)C(c1ccc(F)cc1)N(C(=O)CCC(=O)Nc1ccccn1)C1CCCCC1 (stereo unspecified)	–	–	–	–	–	–
Cc1cccc(C)c1NC(=O)CN(C)C(=O)Cc1cccc(C(F)(F)F)c1	–	–	31.4	–	?	–
CC[C@H](C)[C@H](NC(=O)[C@H](CCC(=O)O)NC(=O)[C@H](CC(N)=O)NC(=O)[C@@H](N)[C@@H](C)O)C(=O)N[C@H](C(=O)N[C@@H](CCC(=O)O)C(=O)N[C@@H](CCC(=O)O)C(=O)N[C@@H](CCC(N)=O)C(=O)N[C@@H](Cc1ccc(O)cc1)C(=O)N[C@H](C(=O)N1CCC[C@H]1C(=O)N[C@@H](CCC(N)=O)C(=O)N[C@@H](CO)C(=O)N[C@@H](CC(C)C)C(=O)N[C@@H](C)C(=O)N[C@H](C(=O)N[C@@H](CC(C)C)C(=O)N[C@@H](CCC(=O)O)C(=O)N[C@@H](CO)C(=O)N[C@H](C(=O)N[C@@H](Cc1ccccc1)C(=O)N[C@@H](CCC(N)=O)C(=O)N[C@@H](CCC(=O)O)C(=O)N[C@@H](CC(C)C)C(=O)NCC(=O)N[C@@H](CCCCN)C(=O)N[C@@H](CC(C)C)C(=O)N[C@H](C(=O)NCC(=O)N1CCC[C@H]1C(=O)N[C@@H](CC(N)=O)C(=O)N[C@@H](CO)C(=O)N[C@@H](CCC(N)=O)C(=O)O)[C@@H](C)O)C(C)C)[C@@H](C)O)[C@@H](C)O)C(C)C	·	–	–	·	·	·
Cc1ccc2cc(C#N)c(N3CCCN(C(=O)c4cnccn4)CC3)nc2c1	–	–	–	–	–	?
CC(C)(C)c1ccc(C(CC(=O)O)NC(=O)C23CC4CC(CC(C4)C2)C3)cc1 (stereo unspecified)	–	–	–	–	–	–
COc1cccc(C2=NN(S(C)(=O)=O)C(c3cccs3)C2)c1 (stereo unspecified)	–	35	40	–	–	?
CCC(=O)N(CC)c1nc(-c2cc(OC)ccc2OC)cs1	–	–	–	–	12µM	–
CC(=O)Nc1ccc(NC(=O)Nc2ccc(C)c(C)c2)cc1	–	–	–	–	–	–
COc1cccc(/C=N/N=C(\N)c2nonc2N)c1O	–	35.3	115.7	·	–	–
Cc1ccc(C(OCC(C)(C)C[N+](C)(C)C)c2ccccc2)cc1 (stereo unspecified)	–	–	–	·	1.3µM	?
O=C(NCC1CCCN(C(=O)c2cccc(C(F)(F)F)c2)C1)c1ccc(F)cc1 (stereo unspecified)	–	16.2	–	–	–	?
CC(C)(C)NC(=S)NC(=O)C12CC3CCC(CC(C3)C1)C2	–	–	–	–	10µM	–
Cc1c(NC(=O)C(C)OC(=O)c2ccc([N+](=O)[O-])s2)c(=O)n(-c2ccccc2)n1C (stereo unspecified)	–	–	–	·	?	13µM
